PubChem BioAssay AID1159580 (chemical genetic matrix, 2015)
In all, about 5,500 compounds went through this assay and about 2,000 (36%) were called active. Not shown: some 18% with an inconclusive outcome. No stated cut-off is given here; in the data, active means normalized growth mostly below about 0.91 (no sharp cut-off); inconclusive means no clear call, values can overlap the other calls; inactive means mostly above about 0.92. This is one part of the list.

Assay: chemical genetic growth profiling, strain panel (AID 1159580);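 further: tested at 20 µM; growth read once vehicle control cultures reached saturation at 30 °C; 1 = growth at the plate median or of vehicle wells; lower values mean less growth of the strain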
Details: growth OD

Measured: normalized growth

C[C@H]1CC2C([C@@H](O)C[C@@]3(C)C2CC[C@]3(O)C(=O)CO)[C@@]2(C)C=CC(=O)C=C12 (some centres not stated)
inactive: S. cerevisiae deletion strains, locus YJR075W, strain HOC1, active compounds read low 1.01 | S. cerevisiae deletion strains, locus YKL009W, strain mrt4, active compounds read low 0.997 | S. cerevisiae deletion strains, locus YKL068W, active compounds read low 0.999 | S. cerevisiae deletion strains, locus YKL085W, strain MDH1 (second series), active compounds read low 1 | S. cerevisiae deletion strains, locus YKL085W, strain MDH1, active compounds read low 1 | S. cerevisiae deletion strains, locus YKL160W, strain elf1, active compounds read low 0.975 | S. cerevisiae deletion strains, locus YKL190W, strain CNB1, active compounds read low 0.995 | S. cerevisiae deletion strains, locus YKR001C, strain vps1, active compounds read low 1.02 | S. cerevisiae deletion strains, locus YKR026C, strain gcn3, active compounds read low 0.999 | S. cerevisiae deletion strains, locus YKR091W, strain srl3, active compounds read low 1.01 | S. cerevisiae deletion strains, locus YLL001W, strain dnm1, active compounds read low 0.96 | S. cerevisiae deletion strains, locus YLL026W, active compounds read low 0.982 | S. cerevisiae deletion strains, locus YLL041C, strain sdh2, active compounds read low 1.01 | S. cerevisiae deletion strains, locus YLR027C, strain aat2, active compounds read low 0.985 | S. cerevisiae deletion strains, locus YLR039C, strain RIC1, active compounds read low 0.982 | S. cerevisiae deletion strains, locus YLR058C, strain SHM2, active compounds read low 0.999 | S. cerevisiae deletion strains, locus YLR102C, strain apc9, active compounds read low 1.02 | S. cerevisiae deletion strains, locus YLR113W, strain HOG1, active compounds read low 1.03 | S. cerevisiae deletion strains, locus YLR221C, strain rsa3, active compounds read low 1.01 | S. cerevisiae deletion strains, locus YLR258W, strain gsy2, active compounds read low 1.01 | S. cerevisiae deletion strains, locus YLR262C, strain YPT6 (second series), active compounds read low 0.968 | S. cerevisiae deletion strains, locus YLR262C, strain YPT6, active compounds read low 0.996 | S. cerevisiae deletion strains, locus YLR268W, strain sec22, active compounds read low 1.07 | S. cerevisiae deletion strains, locus YLR320W, strain mms22, active compounds read low 0.989 | S. cerevisiae deletion strains, locus YLR330W, strain CHS5, active compounds read low 0.999 | S. cerevisiae deletion strains, locus YLR342W, strain FKS1 (second series), active compounds read low 1.01 | S. cerevisiae deletion strains, locus YLR342W, strain FKS1, active compounds read low 0.985 | S. cerevisiae deletion strains, locus YLR357W, strain rsc2, active compounds read low 0.996 | S. cerevisiae deletion strains, locus YLR370C, strain arc18, active compounds read low 0.992 | S. cerevisiae deletion strains, locus YLR371W, strain rom2, active compounds read low 1.01 | S. cerevisiae deletion strains, locus YLR384C, strain iki3, active compounds read low 0.996 | S. cerevisiae deletion strains, locus YLR418C, strain cdc73, active compounds read low 1.01 | S. cerevisiae deletion strains, locus YML016C, strain PPZ1, active compounds read low 1.01 | S. cerevisiae deletion strains, locus YML032C, strain rad52, active compounds read low 1.04 | S. cerevisiae deletion strains, locus YML120C, strain ndi1, active compounds read low 0.973 | S. cerevisiae deletion strains, locus YML124C, strain tub3, active compounds read low 1.01 | S. cerevisiae deletion strains, locus YMR058W, strain fet3, active compounds read low 0.994 | S. cerevisiae deletion strains, locus YMR078C, strain ctf18, active compounds read low 1.01 | S. cerevisiae deletion strains, locus YMR125W, strain sto1, active compounds read low 1.01 | S. cerevisiae deletion strains, locus YMR129W, active compounds read low 1 | S. cerevisiae deletion strains, locus YMR205C, strain PFK2, active compounds read low 0.993 | S. cerevisiae deletion strains, locus YMR223W, strain ubp8, active compounds read low 0.986 | S. cerevisiae deletion strains, locus YMR231W, strain pep5, active compounds read low 0.991 | S. cerevisiae deletion strains, locus YMR263W, strain SAP30, active compounds read low 1 | S. cerevisiae deletion strains, locus YMR307W, strain GAS1, active compounds read low 1 | S. cerevisiae deletion strains, locus YNL067W, strain RPL9B, active compounds read low 1.03 | S. cerevisiae deletion strains, locus YNL071W, strain lat1, active compounds read low 1 | S. cerevisiae deletion strains, locus YNL128W, strain TEP1, active compounds read low 0.982 | S. cerevisiae deletion strains, locus YNL153C, strain GIM3, active compounds read low 1.01 | S. cerevisiae deletion strains, locus YNL183C, strain NPR1, active compounds read low 0.994 | S. cerevisiae deletion strains, locus YNL209W, strain ssb2, active compounds read low 1.02 | S. cerevisiae deletion strains, locus YNL233W, strain BNI4, active compounds read low 1.01 | S. cerevisiae deletion strains, locus YNL248C, strain rpa49, active compounds read low 1.01 | S. cerevisiae deletion strains, locus YNL250W, strain rad50, active compounds read low 1.01 | S. cerevisiae deletion strains, locus YNL271C, strain bni1, active compounds read low 1.01 | S. cerevisiae deletion strains, locus YNL298W, strain CLA4, active compounds read low 1.01 | S. cerevisiae deletion strains, locus YNL307C, strain MCK1, active compounds read low 1.02 | S. cerevisiae deletion strains, locus YNL322C, strain KRE1 (second series), active compounds read low 1 | S. cerevisiae deletion strains, locus YNL322C, strain KRE1, active compounds read low 0.992 | S. cerevisiae deletion strains, locus YNR049C, strain mso1, active compounds read low 1 | S. cerevisiae deletion strains, locus YNR052C, strain pop2, active compounds read low 1.02 | S. cerevisiae deletion strains, locus YOL006C, strain TOP1, active compounds read low 1.04 | S. cerevisiae deletion strains, locus YOL012C, strain htz1 1.61 | S. cerevisiae deletion strains, locus YOL147C, strain pex11, active compounds read low 1.01 | S. cerevisiae deletion strains, locus YOR001W, strain rrp6, active compounds read low 0.966 | S. cerevisiae deletion strains, locus YOR061W, strain CKA2, active compounds read low 1 | S. cerevisiae deletion strains, locus YOR069W, strain VPS5, active compounds read low 1 | S. cerevisiae deletion strains, locus YOR070C, strain gyp1, active compounds read low 1 | S. cerevisiae deletion strains, locus YOR080W, strain dia2, active compounds read low 0.986 | S. cerevisiae deletion strains, locus YOR083W, strain WHI5, active compounds read low 0.959 | S. cerevisiae deletion strains, locus YOR106W, strain vam3, active compounds read low 0.987 | S. cerevisiae deletion strains, locus YOR136W, strain idh2, active compounds read low 1.01 | S. cerevisiae deletion strains, locus YOR144C, strain elg1, active compounds read low 1.01 | S. cerevisiae deletion strains, locus YOR184W, strain ser1, active compounds read low 1 | S. cerevisiae deletion strains, locus YOR231W, strain MKK1, active compounds read low 1.02 | S. cerevisiae deletion strains, locus YOR265W, strain rbl2, active compounds read low 0.995 | S. cerevisiae deletion strains, locus YOR270C, strain vph1, active compounds read low 1.02 | S. cerevisiae deletion strains, locus YOR290C, strain snf2, active compounds read low 1 | S. cerevisiae deletion strains, locus YOR316C, strain cot1, active compounds read low 1.01 | S. cerevisiae deletion strains, locus YPL051W, strain arl3, active compounds read low 0.988 | S. cerevisiae deletion strains, locus YPL055C, strain LGE1, active compounds read low 0.982 | S. cerevisiae deletion strains, locus YPL078C, strain atp4, active compounds read low 0.959 | S. cerevisiae deletion strains, locus YPL106C, strain sse1, active compounds read low 1.02 | S. cerevisiae deletion strains, locus YPL240C, strain hsp82, active compounds read low 1.01 | S. cerevisiae deletion strains, locus YPL241C, strain CIN2, active compounds read low 0.996 | S. cerevisiae deletion strains, locus YPL256C, strain CLN2, active compounds read low 1.1 | S. cerevisiae deletion strains, locus YPR119W, strain clb2, active compounds read low 1.01 | S. cerevisiae deletion strains, locus YPR141C, strain kar3, active compounds read low 1.01 | S. cerevisiae deletion strains, locus YPR163C, strain tif3, active compounds read low 1.02 | S. cerevisiae deletion strains, locus YPR167C, strain met16, active compounds read low 1.01 | S. cerevisiae deletion strains, strain wtn01, active compounds read low 1.03 | S. cerevisiae strains, strain wild type, active compounds read low 0.998
